Assay results from ChEMBL document CHEMBL1157539, “Thousands of chemical starting points for antimalarial lead identification” (Nature, 2010).

Assays:
Format in all cases: functional
[1] = test system: Plasmodium falciparum; assay: GSK_TCMDC: Inhibition of Plasmodium falciparum 3D7 in whole red blood cells, using parasite LDH activity as an index of growth. Test compounds present at 2uM
[2] = test system: Plasmodium falciparum; assay: GSK_TCMDC: Inhibition of Plasmodium falciparum Dd2 in whole red blood cells, using parasite LDH activity as an index of growth. Test compounds present at 2uM
[3] = test system: HepG2; assay: GSK_TCMDC: Percent inhibition of human HepG2 cell line. Test compounds present at 10uM.

| SMILES | Inhibition [1] [%] | Inhibition [2] [%] | Inhibition [3] [%] |
| --- | --- | --- | --- |
| COC(=O)c1cccc(CNCc2ccc(-c3cccc(-c4nc5cc(C(F)(F)F)ccc5[nH]4)c3)cc2)c1.O=C(O)C(F)(F)F | 100 | 97 | 5 |
| CN(C)CCC1CCN(CCS(=O)(=O)c2cccc(Nc3ccc(-c4ccsc4)cn3)c2)CC1 | 97 | 6 | 49 |
| O=C(Nc1ccc(F)cc1)NC1CCN(c2ccnc3cc(Cl)ccc23)CC1.O=C(O)C(F)(F)F | 97 | 57 | 10 |
| O=C(COC(=O)c1cccc(S(=O)(=O)N2CCc3ccccc32)c1)NNC(=O)c1cccs1 | 96 | 4 | 4 |
| O=C(/C=C/c1ccc(Cl)c(Cl)c1)NC1CCN(Cc2ccc(O)cc2)C1.O=C(O)C(F)(F)F (stereo not given) | 97 | 4 | 15 |
| Cc1cccc2nc(-c3ccc(-c4cccc(CNCc5ccccc5)c4)s3)[nH]c12.O=C(O)C(F)(F)F | 99 | 50 | 3 |
| O=C(c1cc(-c2ccco2)n[nH]1)N1CCN(S(=O)(=O)c2ccc(Cl)cc2)CC1 | 96 | 95 | 0 |
| Cc1cc(N[C@@H](Cc2ccccc2)C(=O)Nc2ccccc2)nc(NCCc2ccccc2)n1.O=C(O)C(F)(F)F | 100 | 87 | 8 |
| O=C(/C=C/c1ccc(Cl)c(Cl)c1)NCCCCCCN1CCCN(C(=O)Nc2ccc(Cl)c(C(F)(F)F)c2)CC1 | 100 | 24 | 25 |
| Cc1cc2nc(-c3ccc(OCC(=O)NCc4ccc(C(C)(C)C)cc4)cc3)[nH]c2cc1C | 94 | 0 | 11 |
